For twelve compounds, AC50 and outcome results are on record in PubChem BioAssay (EPA / NIEHS).

Where “and” joins values, the source holds several entries; their conditions need not be identical. Equal values may be shown once. Calls of active or inactive are those of the source. How the source made its calls: active means hit-call score of the fitted dose curve at least 0.9, where 1 is the maximum; inconclusive means response in the unintended direction; inactive means score below 0.9.

The test relates to Thyroperoxidase (TPO), gene 54314. The test can be described thus: CCTE_Simmons_AUR_rTPO: CCTE's Amplex UltraRed Assay for Thyroperoxidase (TPO) Inhibition, Simmons Lab (AID 2283662).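 On AC50: potency for loss of signal meaning inhibition of peroxidase activity.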 The procedure, abridged: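 Rat thyroid microsomal TPO + 25 uM AUR in 200 mM K phosphate; cpd 5 nM–87.5 uM [final], 8 conc, 0.5% DMSO; 300 uM H2O2 starts rxn; 37C dark 30 min; endpoint FI 544/590 nm; n=3.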
In general, AC50 refers to the concentration giving half of the maximal activity seen. Turning to `O=C(O)c1cccc(N(Cc2cccnc2)c2ccc(OC(F)F)c(OC(F)F)c2)c1`, the AC50 is 31.2 µM (active). Consider `CC(C)=CCCC(C)=CC=O`, for which the AC50 is 43.8 µM (active). On the same count and under the same terms, to `CC/C(=C\C(=N/O)C(N)=O)C(C)[N+](=O)[O-]` (configuration not stated) belongs 26.3 µM (active). Consider `CCCN(C1CCN(C(=O)C2CCNCC2)CC1)[C@@H]1CCc2ccc(OC)cc2C1`, for which the outcome was inactive. Consider `CCC(C)(C)C(=O)O[C@H]1C[C@@H](C)C=C2C=C[C@H](C)[C@H](CC[C@@H]3C[C@@H](O)CC(=O)O3)[C@H]21`, for which the concentration at half-maximal activity (AC50) was 43.8 µM (active). Consider `CN(C)c1ccc(N=NS(=O)(=O)O)cc1`, for which the AC50 is 21.7 µM (active).

In the case of `CC[C@H](C)C(=O)O[C@H]1C[C@@H](C)C=C2C=C[C@H](C)[C@H](CC[C@@H]3C[C@@H](O)CC(=O)O3)[C@H]21`, the AC50 is 40.3 µM (active) and 43.8 µM (active). For the compound `On1ccccc1=S`, the AC50 is 17.5 µM (active).

Turning to `CC(C)=CCCC(C)CCO` (configuration not stated), the compound was called inactive.

As to `CCOc1cccc(-n2cc(C(=O)N3CCN(c4cc(C(=O)O)c5ccccc5c4)CC3)nc2-c2ccc(C)cc2)c1`, the AC50 is 43.8 µM (active).

Take `C=CC(=C)CCC=C(C)C`: the result was inactive. Consider `CCCCCCc1ccc(O)cc1O`, for which the AC50 is 0.00854 µM (active).
